Source: PubChem BioAssay AID624481 (The Scripps Research Institute Molecular Screening Center, 2012)
A number with no mark means an inactive call. The source made the active and inactive calls. Cut-off read from the data, not from the text of the source: active = inhibition above about 50%; inactive = the rest.

Molecular target: Prolyl endopeptidase-like (Mus musculus) (UniProt Q8C167)
Assay: mouse PREPL enzyme inhibition by screening hits – biochemical, gel-based competitive ABPP, fluorescence, HTS hits, PREPL inhibitor project (AID 624481)
Details: purified mouse PREPL, at 20 µM, active compounds read high

Prolyl endopeptidase-like (Mus musculus), sequence (Q8C167 whole entry, looked up): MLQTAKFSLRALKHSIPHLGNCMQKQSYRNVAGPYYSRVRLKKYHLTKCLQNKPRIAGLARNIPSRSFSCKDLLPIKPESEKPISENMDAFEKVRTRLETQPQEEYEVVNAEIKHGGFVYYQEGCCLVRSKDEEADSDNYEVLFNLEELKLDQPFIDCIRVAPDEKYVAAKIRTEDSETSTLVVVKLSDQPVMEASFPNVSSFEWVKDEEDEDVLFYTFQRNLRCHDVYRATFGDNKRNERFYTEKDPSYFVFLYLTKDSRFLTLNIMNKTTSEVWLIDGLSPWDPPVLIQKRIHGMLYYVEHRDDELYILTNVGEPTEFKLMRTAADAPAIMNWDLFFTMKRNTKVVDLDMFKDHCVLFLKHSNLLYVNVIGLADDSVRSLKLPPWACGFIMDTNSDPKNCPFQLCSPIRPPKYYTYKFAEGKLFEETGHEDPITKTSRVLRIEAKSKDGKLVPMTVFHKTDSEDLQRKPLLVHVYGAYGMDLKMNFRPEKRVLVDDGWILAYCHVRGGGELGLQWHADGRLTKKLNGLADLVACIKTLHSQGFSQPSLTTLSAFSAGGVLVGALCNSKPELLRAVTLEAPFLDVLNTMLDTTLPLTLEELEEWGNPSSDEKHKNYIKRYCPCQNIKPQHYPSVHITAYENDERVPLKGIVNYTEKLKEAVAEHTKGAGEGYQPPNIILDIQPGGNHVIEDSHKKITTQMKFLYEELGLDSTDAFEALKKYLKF

**Q.** With `CN(C)c1ccc(C(CNC(=O)c2ccccc2)c2c[nH]c3ccccc23)cc1` (configuration not stated) as the compound, how does the inhibition read?
**A.** 13%

**Q.** For `COc1ccc(C2CC(c3cccc(C)c3)n3nc(N)nc3N2)cc1` (configuration not stated), which inhibition is on record?
**A.** -50%

**Q.** `CC[C@@H](C)[C@@H]1CN([C@@H](CN2CCC[C@H]2CN2C(N)=NC[C@H]2C(C)C)C(C)C)C(=N)N1CCCC1CCCC1` was tested. Which inhibition did it give?
**A.** -53%

**Q.** With `Cc1ccc2nc3c(cc(C(=O)NCCc4ccccc4)c(=N)n3CCCN3CCOCC3)c(=O)n2c1` as the compound, how does the inhibition read?
**A.** -43%

**Q.** Which inhibition does the source give for `CCCCCN=C(N)NN=Cc1c[nH]c2ccc(OC)cc12` here?
**A.** -11%

**Q.** How did the inhibition turn out when `CN1CCN(c2ccc(NC(=O)COc3ccc(Cl)cc3Cl)cc2)CC1` was run?
**A.** -13%

**Q.** `Cc1ccc2c(CC(=O)Nc3ccc(N4CCN(C)CC4)cc3C)coc2c1` was tested. Which inhibition did it give?
**A.** -3%

**Q.** For `CCC[C@@H](CN1CCC[C@H]1CN1C(N)=NC[C@H]1C(C)C)N1C[C@@H]([C@H](C)CC)N(CCCC2CCCC2)C1=N`, which inhibition is on record?
**A.** -68%

**Q.** How did the inhibition turn out when `Cc1c(CN(C)C)c2c(n1Cc1ccccc1)C(=O)c1ccc(Br)cc1-2` was run?
**A.** -33%

**Q.** Which inhibition does the source give for `O=C(c1cc([N+](=O)[O-])ccc1Cl)N1CCN(c2ccc([N+](=O)[O-])cc2)CC1` here?
**A.** -51%

**Q.** How did the inhibition turn out when `COc1cc2[nH]c3c(N4CCN(c5ccccn5)CC4)ncnc3c2cc1OC` was run?
**A.** 1%

**Q.** `C#CCOCCOCCOCCNc1nc(N2CCN(C(=O)C(Cc3cc4ccccc4[nH]3)n3cc(C(N)C(C)CC)nn3)CC2)nc(N2CCN(C(=O)C(Cc3cc4ccccc4[nH]3)n3cc(C(N)C(C)CC)nn3)CC2)n1` (configuration not stated) was tested. Which inhibition did it give?
**A.** -161%

**Q.** Which inhibition does the source give for `Oc1c(CN2CCCCC2)cc(COCc2ccccc2)c2cccnc12` here?
**A.** 92% (active)

**Q.** Which inhibition does the source give for `CCC[C@@H](CN1CCC[C@H]1CN1C(N)=NC[C@H]1C(C)C)N1C[C@@H](Cc2ccccc2)N(CCCC2CCCC2)C1=N` here?
**A.** -46%

**Q.** `CCOc1ccc(Nc2nc(NCC3CCCO3)c3ccccc3n2)cc1` (configuration not stated) was tested. Which inhibition did it give?
**A.** 12%

**Q.** With `C#CCOCCOCCOCCNc1nc(N2CCN(C(=O)[C@H](CCCCN)n3cc([C@@H](N)C(C)CC)nn3)CC2)nc(N2CCN(C(=O)[C@H](Cc3cc4ccccc4[nH]3)n3cc([C@@H](N)CC(C)C)nn3)CC2)n1` (some centres not stated) as the compound, how does the inhibition read?
**A.** -8%

**Q.** Which inhibition does the source give for `COc1cccc(C2=CC(c3ccc(N(C)C)cc3)n3nnnc3N2)c1` (configuration not stated) here?
**A.** -95%

**Q.** For `C[C@H]1CN([C@@H](C)CO)C(=O)c2cccc(NS(=O)(=O)c3ccc(Cl)cc3)c2O[C@@H]1CN(C)CC1CCCCC1`, which inhibition is on record?
**A.** -24%

**Q.** For `CCN1CCCC1CNC(=O)c1ccc2c(c1)NC(=O)/C(=C\c1ccc(OC)c(OC)c1)S2` (configuration not stated), which inhibition is on record?
**A.** 3%

**Q.** How did the inhibition turn out when `Cc1cc(OCC(=O)Nc2ccc(N3CCN(C)CC3)cc2)ccc1Cl` was run?
**A.** -14%

**Q.** Which inhibition does the source give for `CCCCCCCCCCCCCCCC[n+]1cccc(C(=O)N(CC)CC)c1` here?
**A.** 10%

**Q.** With `CN1CCN(c2ccc(NC(=O)COc3ccc4ccccc4c3)cc2)CC1` as the compound, how does the inhibition read?
**A.** -21%

**Q.** Which inhibition does the source give for `O=C1c2c(O)ccc(O)c2C(=O)c2c(NCCNCCO)ccc(NCCNCCO)c21` here?
**A.** -46%

**Q.** How did the inhibition turn out when `CCN(CC)c1ccc(-c2sc(Nc3ccccc3)n[n+]2-c2ccc(F)cc2)cc1` was run?
**A.** -94%

**Q.** Which inhibition does the source give for `CC(C)[C@@H]1CN=C(N)N1C[C@@H]1CCCN1C[C@H](C)N1C[C@@H](Cc2ccccc2)N(CCc2ccc(Cl)c(Cl)c2)C1=N` here?
**A.** -62%

**Q.** For `Cc1ccc(C2CC(c3cccc(C)c3)n3nc(N)nc3N2)cc1` (configuration not stated), which inhibition is on record?
**A.** -40%

**Q.** How did the inhibition turn out when `O=C(C1=C[C@@H](c2ccccc2)C[C@@H](OCc2ccc(CO)cc2)O1)N1CCN(Cc2ccc3c(c2)OCO3)CC1` was run?
**A.** -73%

**Q.** Which inhibition does the source give for `C#CCOCCOCCOCCNc1nc(N2CCN(C(=O)CCCCCCCCCCNC(=O)[C@H](CCCCN)n3cc(C)nn3)CC2)nc(N2CCN(C(=O)CCCCCCCCCCNC(=O)[C@H](CCCN=C(N)N)n3cc(C[C@@H](C)CC)nn3)CC2)n1` here?
**A.** -58%

**Q.** For `CN(C)c1ccc(NC(=O)Cn2cc3c(n2)CCCC3)cc1`, which inhibition is on record?
**A.** -22%

**Q.** With `CCN1CCN(c2ccc(NC(=O)COc3ccc(Cl)cc3C)cc2)CC1` as the compound, how does the inhibition read?
**A.** -7%

**Q.** How did the inhibition turn out when `CCC[C@@H](CN1CCC[C@H]1CN1C(N)=NC[C@@H]1Cc1ccccc1)N1C[C@@H]([C@H](C)CC)N(CCCC2CCCC2)C1=N` was run?
**A.** 9%

**Q.** `COc1cc2nc(Nc3ccc(C)c(C)c3)nc(N)c2cc1OC` was tested. Which inhibition did it give?
**A.** 0%

**Q.** Which inhibition does the source give for `CCCCC(CC)C(=O)Nc1cc(C(=O)NCCC)ccc1N1CCC2(CC1)CC(c1ccccc1)=NO2` (configuration not stated) here?
**A.** -141%

**Q.** `CN(C)c1ccc(C=NNC(=S)NCc2ccccc2)cc1` was tested. Which inhibition did it give?
**A.** -20%

**Q.** For `COc1ccc(C(=O)c2coc3ccc(O)c(CN4CCOCC4)c23)cc1`, which inhibition is on record?
**A.** -78%

**Q.** How did the inhibition turn out when `CNC(=S)N1N=C(c2ccc(C)cc2)CC1c1ccc(N(C)C)cc1` (configuration not stated) was run?
**A.** -85%

**Q.** With `CCN(CC)c1ccc2cc(C(N)=O)c(=NNC(=O)c3ccncc3)oc2c1` as the compound, how does the inhibition read?
**A.** -14%
